Among the data in PubChem BioAssay (Tox21) are outcome values, retold here.

Activity calls are given as the source filed them. The call rests on the fitted dose curve; in most records, active means well fitted curve in the direction sought with a large enough effect in the repeat runs; inconclusive means weak or mixed curves; inactive means flat fitted curve, though single readings scatter. Positions of bridges follow the written chain, without caps; N, C: chain ends. Non-standard residues stand in square brackets, D forms with d. Residues, ends and D or L forms follow the SMILES beside them. hArg = N=C(N)NCCCC[C@H](N)C(=O)O; Mpa = O=C(O)CCS

A short description of this experiment: qHTS assay to test for compound auto fluorescence at 460 nm (blue) in HEK293 cells (AID 720678). The conditions noted are these: blue autofluorescence 405/460 nm; series mostly up to 91.3 µM. From the text: National Center for Advancing Translational Sciences [NCATS]
NIH Chemical Genomics Center [NCGC]
U.S. Environmental Protection Agency [EPA]
National Institutes of Environmental Health Sciences [NIEHS]
National Toxicology Program [NTP]
U.S. Food and Drug Administration [FDA]
Compound auto fluorescence often interferes with screening of the compound library against various biological targets and signaling pathways. Some of these compounds may have fluorophoric properties. Such properties may interfere with the assay outputs resulting in false positives and/or negatives. To decrease such complications and ensure the compound activities are relevant in terms of biological response, the Tox21 10K compound library was screened for auto fluorescence.
From the fluorophores used as reporter signals in our screening assays, the auto fluorescence equivalencies of compounds against three fluorophores have been evaluated: Triamterene, Fluorescein and Rose Bengal sodium for blue, green and red fluorescence, respectively. The fluorescence intensities were measured using Excitation/Emission wavelengths at 405/460nm, 485/535nm and 540/590nm for blue, green and red labels, respectively. This assay includes the blue fluorescence data.
Tox21 Assay Protocol Summary:
2,000 HEK293 cells in 5 uL of culture medium containing 10% dialyzed FBS per well were dispensed into black wall/clear bottom 1536-well plates using a Multidrop Combi Dispenser (Thermo Scientific). The assay plates were incubated for 4-5 hr at 37C to allow cell attachment to the well bottom, followed by the transfer of 23 nL compound or DMSO vehicle by a pintool work station (Kalypsys, San Diego, CA). After the assay plates were incubated overnight at 37C and 5% CO2, fluorescence intensities in the assay plates were measured by an Envision (PerkinElmer, Shelton, CT) plate reader using three labels for measuring blue, green and red fluorescence at […] 460, 535 and 590nm respectively.
In general terms: qHTS replaces the single test concentration by a dilution series.
As for `CC(C)C1OCCN1CCOC(=O)NCCCCCCNC(=O)OCCN1CCOC1C(C)C` (stereo not given), the result was inactive.
Then `O/N=C/C=N/O`, with “inactive”; and `CC(C)OC(=O)CCC(=O)OC(C)C`, with “inactive”.
Then `C=Cc1ccc(C(C)(C)C)cc1`, with “inactive”.
Then `Cc1ncc([N+](=O)[O-])n1CC(C)O` (stereo not given), with “inactive”.
With `Cc1ccnc(N)c1`, the result was inactive.
Then `CCCCCc1cccc(=O)o1`, with “inactive”.
Then `CCC(C)C(=O)OCCc1ccccc1` (stereo not given), with “inactive”; and `CC(=O)OCC(=O)Nc1cc(C#N)cc(NC(=O)COC(C)=O)c1Cl`, with “inactive”; and `CC(C)NCC(O)c1ccc2ccccc2c1` (stereo not given), with “inactive”.
In the case of `O=S(=O)(O)c1ccc2c(N=Nc3ccc(S(=O)(=O)O)c4ccccc34)c(O)c(S(=O)(=O)O)cc2c1`, the call was inactive.
Then `CN(C)CCOC(=O)C(c1ccccc1)C1(O)CCCC1` (stereo not given), with “inactive”; and `CCCc1ccc(O)cc1`, with “inactive”; and `CCC/C=C(\C=O)CC`, with “inactive”.
On to `COS(=O)(=O)O`, for which the call was inactive.
Then `C=C(C)[C@@H]1CC=C(C)C(=O)C1`, with “inactive”; and `CCCCCCCCCOC(=O)c1ccccc1C(=O)OCCCCCCCCC`, with “inactive”; and `CC(C)Cn1cnc2c1c(=O)n(C)c(=O)n2C`, with “inactive”.
Then `NC(=O)[C@@H]1CSSCCC(=O)N[C@@H](CCCCN=C(N)N)C(=O)NCC(=O)N[C@@H](CC(=O)O)C(=O)N[C@@H](Cc2c[nH]c3ccccc23)C(=O)N2CCC[C@H]2C(=O)N1` ([Mpa][hArg]GDWPC-NH2; disulfide 1-7), with “inactive”.
In the case of `O=C=NCC1CCCC(CN=C=O)C1` (stereo not given), the result was inactive.
Then `CN(C)C(C)(C)CO`, with “inactive”; and `CCCC(=O)OC/C=C(\C)CCC=C(C)C`, with “inactive”.
With `CCC(=O)c1c(O)cc(O)cc1O`, the compound was called inactive.
In the case of `CC(=O)OC(C)=O`, the compound was classed as inactive.
In the case of `COc1ccc(CCO)cc1`, the call was inactive.
In the case of `CC(S)C(C)S` (stereo not given), the call was inactive.
Then `CC(C)CO`, with “inactive”.
For `O=Cc1cc2ccccc2o1`, the compound was classed as inactive.
Then `Cc1ccc(C(=O)O)cc1[N+](=O)[O-]`, with “inactive”.
Then `CC(O)COC(C)(C)C` (stereo not given), with “inactive”; and `CCCCOCC(C)O` (stereo not given), with “inactive”; and `CC(=O)C(C)O` (stereo not given), with “inactive”.
For the compound `O=Cc1ccccc1Cl`, the compound was classed as inactive.
Then `C=C(C)C1CC=C(C)C(=O)C1` (stereo not given), with “inactive”; and `C=CCCCC`, with “inactive”; and `CCc1occc(=O)c1O`, with “inactive”.
`CCCCOCCOC(=O)COc1ccc(Cl)cc1Cl`: the compound was classed as inactive.
With `CCOc1cccc(N)c1`, the result was inactive.
Then `CCCC(=O)OCCC(C)CCC=C(C)C` (stereo not given), with “inactive”.
Then `CC1=C(O)C(=O)C(C)O1` (stereo not given), with “inactive”.
